Assay results: PubChem BioAssay AID504465 (National Center for Advancing Translational Sciences (NCATS), 2011)
Screen size: about 2,100 compounds; about 210 (10%) were called active. Roughly 53% stayed inconclusive and do not appear here. Calls come from the whole dose curve; as a rule, active = well fitted inhibition curve with a large enough effect; inconclusive = small, poorly fitted or top-dose-only effect, or effect the other way; inactive = no such curve, though single readings can be large or run the other way. The list shows a part of the results. A call without a number means that no potency is given here.

Experiment: IN Cell qHTS Assay for Inhibitors of the mTORC1 Signaling Pathway in MEF (Tsc2-/-, p53-/-) Cells: Sytravon; note: nearly all actives have a fitted effect of over 60% in size
Conditions: phospho-rpS6 immunofluorescence, 24 h; series mostly up to 38.3 µM
Source text: NIH Molecular Libraries Probe Production Centers Network [MLPCN] NIH Chemical Genomics Center [NCGC] MLPCN Grant: NS059428-01 Assay Submitter (PI): Blenis, John; Hoffman, Greg; Harvard University NCGC Assay Overview: Thee mammalian target of rapamycin (mTOR) is an intracellular serine/threonine kinase Aberrant regulation of mTOR signaling plays a causative role in a number of human diseases, including cancer, benign tumors such as lymphangioleiomyomatosis (LAM) and Tuberous Sclerosis Complex (TSC), and metabolic diseases such as diabetes and obesity. This project aims to identify inhibitors of ribosomal protein S6 (rpS6) phosphorylation. The phosphorylation of rpS6 is a key event downstream of mTOR activation. The assay uses a phospho-specific antibody of phospho-rpS6 to detect inhibitors of mTOR activation. Mutations in the Tsc1 and Tsc2 genes are the underlying genetic lesions responsible for TSC, causing constitutive activation of the mTORC1 pathway and leading to profound effects on cell metabolism. Aberrant metabolism in cancer has recently received significant attention as a target to develop therapeutic agents in the treatment of cancer1. As Tsc2-/- cells have lost the ability to respond to energy and growth factor deprivation, these cells are unable to properly down regulate cellular biosynthetic processes in response to metabolic stress, and are thus extremely sensitive to glucose deprivation-induced death.2 A central goal of this project is to explore the unique cell survival and metabolic properties of cells with Tsc1 or Tsc2 by screening for compounds that selectively target the Tsc2-/- MEFs by screening both Tsc2-/- and WT MEF cell lines. We hope to better understand these aspects of TSC physiology in order to exploit them for therapeutic benefit.
NCGC IN Cell Assay Protocol: For quantitative high throughput analysis of mTORC1 signaling, we developed a cell-based assay for immuno-fluorescence based detection of rpS6 phosphorylation on the Acumen Explorer that will be used a platform for the primary small molecule screen. Mouse embryonic fibroblasts (MEFs) are cultured in 1536-well plates using DMEM + 10% FBS. Twenty-four hrs after plating, test compounds (solubilized in DMSO) are delivered and incubated with the cells for 24 hrs at 37 degree Celsius. Following the incubation, media with compound is aspirated and the cells are fixed in 4% paraformaldehyde (PFA) containing PBS + 0.2% TX-100. Next, PFA is aspirated, cells are washed two times with PBS plus 0.2% TX-100 and the cells are blocked for 1 hr at room temperature (blocking buffer: LiCOR Blocking Buffer plus 0.2% TX-100). This is followed by aspiration and staining with Alexa-488 conjugated-phospho-rpS6 Ser235/236 antibody for 2 hours at room temperature (Cell Signaling Technology # 4803, 1:50 dilution in blocking buffer). Cells are washed two times with PBS plus 0.2% TX-100, and stained with 10 uM propidium iodide (PI) for 20-25 minutes for cell number measurement (1:500 dilution of Hoescht staining is also added for IN Cell imaging). Active wells which are selected (based on Acumen results) are imaged on the IN Cell 1000 (GE Healthcare) using the D360/40X and HQ480/40X excitation filters for the Hoechst and Alexa-488 cytoplasmic stains, respectively. The fluorescence emission filters used were HQ460/40M and HQ535/50M for the Hoechst and Alexa-488 cytoplasmic stains, respectively. The normalized phospho-S6 staining is calculated as the ratio of […] for the single concentration rapamycin control (7.5 nM) and DMSO columns. […] Inhibition of the pathway is defined based on the normalized phospho-S6 intensity in rapamycin treated cells. Each treatment is reported as the % positive cells in the well, where thresholds are defined by selecting wells with the highest and lowest signal and differentiating between the % non-active and % active populations. […]
Potency is the fitted concentration of half-maximal effect.

Row | SMILES | Potency
1 | Nc1c(C(=O)Nc2cccc(Br)c2)sc2nc3c(cc12)N1CCC3CC1 | inactive
2 | CCOc1ccc(NC(=O)c2cc3c(C)nn(-c4ccccc4)c3s2)cc1 | 14.7 µM (active)
3 | O=C(Nc1ccccc1)N(Cc1ccc2c(c1)OCO2)C1CCN(Cc2ccccc2)CC1 | inactive
4 | O=c1oc2ccccc2cc1-c1cn2cc(Cc3ccc(F)cc3)sc2n1 | 1.65 µM (active)
5 | Cc1ccc(-n2c(/C=C/c3ccc(Br)s3)nc3ccccc3c2=O)cc1C | inactive
6 | CCOc1ccc(NC(=O)c2cccn(Cc3cccc(Cl)c3)c2=O)cc1 | inactive
7 | CCc1ccc(-n2nc(C)c3c2NC(=O)CSC3c2ccc(OC)cc2OC)cc1 (centres undefined) | inactive
8 | Cc1cccc(CN2CC=C(c3noc(CCC(=O)Nc4ccc(C)c(F)c4)n3)CC2)c1 | inactive
9 | COc1ccc2nc(NC(=O)c3nc(S(=O)(=O)Cc4cccc(C)c4)ncc3Cl)sc2c1 | 16.5 µM (active)
